The nature of experiment [1]: NCI Yeast Anticancer Drug Screen. Data for the rad50 strain (AID 155).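 Also: 0% = growth of vehicle-only cultures of the same strain.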 The settings on record: S. cerevisiae rad50 strain growth inhibition, stronger effect = higher value. A digest of the protocol:
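Cells are treated with compound, grown, and their growth is then scored against vehicle-only cultures of the same repair-deficient yeast strain.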

Experiment [2] in a line: NCI Yeast Anticancer Drug Screen. Data for the mec2-1 strain (AID 157). The note with it: S. cerevisiae mec2-1 strain, stronger effect = higher value. The procedure, abridged:
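mec2-1 yeast strain, carrying an alteration in DNA damage repair or cell cycle control, was exposed to compounds; growth inhibition was measured relative to vehicle-treated controls.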

Experiment [3] can be described thus: NCI Yeast Anticancer Drug Screen. Data for the sgs1 mgt1 strain (AID 161).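 Also: 0% = growth of cultures given vehicle only.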 The settings on record: S. cerevisiae sgs1 mgt1 strain, stronger effect = higher value. A digest of the protocol:
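This yeast growth screen uses a strain with defined DNA-repair lesions; compound-treated growth is compared with vehicle-treated growth.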

The nature of experiment [4]: NCI Yeast Anticancer Drug Screen. Data for the cln2 rad14 strain (AID 165).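 Also: 0% = growth equal to vehicle treated cultures.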 The note with it: S. cerevisiae cln2 rad14 strain, stronger effect = higher value. A digest of the protocol:
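Yeast carrying cln2 and rad14 alterations (cell cycle control and DNA damage repair) were exposed to compounds. Growth inhibition was measured against vehicle-treated controls.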

Experiment [5] can be described thus: NCI Yeast Anticancer Drug Screen. Data for the bub3 strain (AID 167). The settings on record: S. cerevisiae bub3 mutant strain, stronger effect = higher value. A digest of the protocol:
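Part of a panel of yeast mutants defective in DNA damage repair or cell cycle regulation. Each strain is grown with compound, and inhibition is calculated relative to solvent-treated cultures.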

Experiment [6] is described as follows: NCI Yeast Anticancer Drug Screen. Data for the mlh1 rad18 strain (AID 175). The note with it: S. cerevisiae mlh1 rad18 strain growth inhibition, stronger effect = higher value. The procedure, abridged: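 Growth inhibition of the yeast strain was measured after compound exposure and expressed relative to vehicle-treated controls. The strain carries defined defects in DNA damage repair.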

Where [7] appears, read: at 5.0 µM (retest, dose inferred, filed as 0.5).
The mark [8] stands for this setting: at 50.0 µM (retest, dose inferred, filed as 5.0).

Molecules are shown by their SMILES. Several values for one entry are separate records, joined by “and”; a condition that tells them apart may be missing. Identical values can stand only once. Compounds without any hit were thinned out: in the full panel of roughly 79,000, 15% have a hit. A structure can be active in one record and inactive in another. Activity calls are given as the source filed them. Rule as the data show it: active = growth inhibition above about 70%; inactive = the rest.

Regarding `C[C@]12CC/C(=N\NC(=O)c3ccncc3)C[C@@H]1CC[C@@H]1[C@@H]2CC[C@]2(C)[C@@H](O)CC[C@@H]12`, the growth inhibition in experiment [1] (setting [7]) was 0% (inactive); in experiment [1] (setting [8]), 52% (inactive); in experiment [1] (at 50.0 µM) it was 68.9% (inactive); in experiment [2] (setting [7]) it was 5% (inactive); in experiment [2] (setting [8]) it was 54% (inactive); in experiment [2] (at 50.0 µM), 29.1% (inactive). Further, the growth inhibition was 13% (inactive) in experiment [3] (setting [7]); 65% (inactive) in experiment [3] (setting [8]); 77.3% (active) in experiment [3] (at 50.0 µM); 6% (inactive) in experiment [4] (setting [7]); 8% (inactive) in experiment [4] (setting [8]); 66.8% (inactive) in experiment [4] (at 50.0 µM). Besides, the growth inhibition is 2% (inactive) in experiment [5] (setting [7]); 37% (inactive) in experiment [5] (setting [8]); 35% (inactive) in experiment [5] (at 50.0 µM); 10% (inactive) in experiment [6] (setting [7]); 46% (inactive) in experiment [6] (setting [8]); 59.1% (inactive) in experiment [6] (at 50.0 µM).

In the case of `CCC[CH2][Sn]1([CH2]CCC)[O]CC(CN2CCCC2)[O]1` (centres undefined), the growth inhibition in experiment [1] (setting [7]) was 30% (inactive); in experiment [1] (setting [8]) it was 96% (active); in experiment [1] (at 50.0 µM), 83.8% (active); in experiment [2] (setting [7]), 28% (inactive); in experiment [2] (setting [8]), 98% (active); in experiment [2] (at 50.0 µM), 87.3% (active). Further, the growth inhibition was 46% (inactive) in experiment [3] (setting [7]); 97% (active) in experiment [3] (setting [8]); 84.2% (active) in experiment [3] (at 50.0 µM); 26% (inactive) in experiment [4] (setting [7]); 95% (active) in experiment [4] (setting [8]); 82.3% (active) in experiment [4] (at 50.0 µM). The growth inhibition in experiment [5] (setting [7]) is 36% (inactive); in experiment [5] (setting [8]), 97% (active); in experiment [5] (at 50.0 µM), 86.9% (active); in experiment [6] (setting [7]) it was 48% (inactive); in experiment [6] (setting [8]), 97% (active); in experiment [6] (at 50.0 µM), 82.2% (active).

With `COc1cc(C=Nc2cc[c]([Hg][O]C(C)=O)cc2)ccc1O`, the growth inhibition is 4% (inactive) in experiment [1] (setting [7]); 23% (inactive) in experiment [1] (setting [8]); 99.5% (active) in experiment [1] (at 50.0 µM); -1% (inactive) in experiment [2] (setting [7]); 67% (inactive) in experiment [2] (setting [8]); 99.5% (active) in experiment [2] (at 50.0 µM). Further, the growth inhibition in experiment [3] (setting [7]) is 2% (inactive); in experiment [3] (setting [8]) it was 67% (inactive); in experiment [3] (at 50.0 µM), 99.4% (active); in experiment [4] (setting [7]), -4% (inactive); in experiment [4] (setting [8]), 22% (inactive); in experiment [4] (at 50.0 µM), 99.3% (active). For the same compound, the growth inhibition in experiment [5] (setting [7]) was 3% (inactive); in experiment [5] (setting [8]) it was 75% (active); in experiment [5] (at 50.0 µM), 99.3% (active); in experiment [6] (setting [7]), 0% (inactive); in experiment [6] (setting [8]), 56% (inactive); in experiment [6] (at 50.0 µM), 99.3% (active).

As for `O=C(O)C1C2c3ccccc3C(c3ccccc32)C1Br` (centres undefined), the growth inhibition was -13% (inactive) in experiment [1] (setting [7]); 3% (inactive) in experiment [1] (setting [8]); 2.7% (inactive) in experiment [1] (at 50.0 µM); 0% (inactive) in experiment [2] (setting [7]); 9% (inactive) in experiment [2] (setting [8]); 3.8% (inactive) in experiment [2] (at 50.0 µM). The growth inhibition in experiment [3] (setting [7]) was -7% (inactive); in experiment [3] (setting [8]), 8% (inactive); in experiment [3] (at 50.0 µM), -1.2% (inactive); in experiment [4] (setting [7]), 3% (inactive); in experiment [4] (setting [8]), -1% (inactive); in experiment [4] (at 50.0 µM), 34.2% (inactive). Moreover, the growth inhibition in experiment [5] (setting [7]) is -20% (inactive); in experiment [5] (setting [8]), -29% (inactive); in experiment [5] (at 50.0 µM), -8.2% (inactive); in experiment [6] (setting [7]), -11% (inactive); in experiment [6] (setting [8]), -8% (inactive); in experiment [6] (at 50.0 µM), 14.1% (inactive).

As for `S=C(S)N1CCCCC1`, the growth inhibition in experiment [1] (setting [7]) was 42% (inactive) and 15% (inactive); in experiment [1] (setting [8]) it was 57% (inactive) and 13% (inactive); in experiment [1] (at 50.0 µM) it was 73.5% (active) and 45.1% (inactive) and 29.9% (inactive); in experiment [2] (setting [7]) it was 38% (inactive) and 19% (inactive); in experiment [2] (setting [8]), 60% (inactive) and 6% (inactive); in experiment [2] (at 50.0 µM) it was 45.7% (inactive) and 90.3% (active) and 31.6% (inactive). The growth inhibition is 42% (inactive) and 15% (inactive) in experiment [3] (setting [7]); 99% (active) and 41% (inactive) in experiment [3] (setting [8]); 60.5% (inactive) and 97.8% (active) and 25.5% (inactive) in experiment [3] (at 50.0 µM); 76% (active) and 3% (inactive) in experiment [4] (setting [7]); 99% (active) and -48% (inactive) in experiment [4] (setting [8]); 29.4% (inactive) and 33.2% (inactive) and 0.25% (inactive) in experiment [4] (at 50.0 µM). In addition, the growth inhibition in experiment [5] (setting [7]) is 56% (inactive) and 0% (inactive); in experiment [5] (setting [8]) it was 90% (active) and -1% (inactive); in experiment [5] (at 50.0 µM), 37.6% (inactive) and 99.3% (active) and -10.9% (inactive); in experiment [6] (setting [7]) it was 46% (inactive) and 31% (inactive); in experiment [6] (setting [8]), 56% (inactive) and 27% (inactive); in experiment [6] (at 50.0 µM), 52.8% (inactive) and 70.8% (active) and 59.6% (inactive).

In the case of `CCC[CH2][Sn]([CH2]CCC)([S]C#N)[S]C#N`, the growth inhibition was 95% (active) in experiment [1] (setting [7]); 97% (active) in experiment [1] (setting [8]); 89.3% (active) in experiment [1] (at 50.0 µM); 96% (active) in experiment [2] (setting [7]); 97% (active) in experiment [2] (setting [8]); 91% (active) in experiment [2] (at 50.0 µM). Besides, the growth inhibition was 93% (active) in experiment [3] (setting [7]); 97% (active) in experiment [3] (setting [8]); 90.5% (active) in experiment [3] (at 50.0 µM); 93% (active) in experiment [4] (setting [7]); 97% (active) in experiment [4] (setting [8]); 86% (active) in experiment [4] (at 50.0 µM). Also, the growth inhibition was 96% (active) in experiment [5] (setting [7]); 96% (active) in experiment [5] (setting [8]); 89.1% (active) in experiment [5] (at 50.0 µM); 97% (active) in experiment [6] (setting [7]); 97% (active) in experiment [6] (setting [8]); 88% (active) in experiment [6] (at 50.0 µM).

As to `NC(Cc1c[nH]c2ccccc12)P(=O)(O)O` (centres undefined), the growth inhibition is -1% (inactive) in experiment [1] (setting [7]); 37% (inactive) in experiment [1] (setting [8]); 38.1% (inactive) in experiment [1] (at 50.0 µM); 0% (inactive) in experiment [2] (setting [7]); 87% (active) in experiment [2] (setting [8]); 13.4% (inactive) in experiment [2] (at 50.0 µM). The growth inhibition was 3% (inactive) in experiment [3] (setting [7]); 29% (inactive) in experiment [3] (setting [8]); -7.75% (inactive) in experiment [3] (at 50.0 µM); 1% (inactive) in experiment [4] (setting [7]); 96% (active) in experiment [4] (setting [8]); 22.9% (inactive) in experiment [4] (at 50.0 µM). Besides, the growth inhibition in experiment [5] (setting [7]) is -9% (inactive); in experiment [5] (setting [8]), 98% (active); in experiment [5] (at 50.0 µM), -0.8% (inactive); in experiment [6] (setting [7]), -9% (inactive); in experiment [6] (setting [8]), 47% (inactive); in experiment [6] (at 50.0 µM), 26% (inactive).

Take `Oc1ccc(Cl)cc1Sc1cc(Cl)ccc1O`: the growth inhibition in experiment [1] (setting [7]) is 99% (active) and 98% (active) and 90% (active); in experiment [1] (setting [8]), 100% (active) and 99% (active); in experiment [1] (at 50.0 µM) it was 99.3% (active) and 41% (inactive) and 99.6% (active); in experiment [2] (setting [7]), 98% (active) and 94% (active) and 68% (inactive); in experiment [2] (setting [8]) it was 100% (active) and 99% (active); in experiment [2] (at 50.0 µM), 99.5% (active) and 99.7% (active). Also, the growth inhibition was 96% (active) and 98% (active) and 88% (active) in experiment [3] (setting [7]); 99% (active) and -8% (inactive) in experiment [3] (setting [8]); 99.5% (active) and 99.6% (active) and 99.7% (active) in experiment [3] (at 50.0 µM); 98% (active) and 94% (active) in experiment [4] (setting [7]); 100% (active) and 99% (active) in experiment [4] (setting [8]); 99% (active) and 99.3% (active) and 99.2% (active) in experiment [4] (at 50.0 µM). The growth inhibition in experiment [5] (setting [7]) is 99% (active) and 88% (active) and 68% (inactive); in experiment [5] (setting [8]), 100% (active) and 99% (active); in experiment [5] (at 50.0 µM), 99.3% (active) and 99.5% (active) and 99.6% (active); in experiment [6] (setting [7]), 99% (active) and 89% (active); in experiment [6] (setting [8]) it was 100% (active) and 99% (active); in experiment [6] (at 50.0 µM) it was 99.3% (active) and 99.5% (active) and 99.4% (active).

These data come from PubChem BioAssay (NCI).
